The values below come from PubChem BioAssay.

A number with no mark means an inactive call. The list shows a part of the results. Active and inactive are the calls of the source.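 The calls were made as follows, unless noted: active = inhibition above the hit cutoff set in the earlier primary screen (cut at about 27% in these data); inactive = the rest.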

In test [1] the test system is HIV-1 integrase (multimerization). The test can be described thus: stimulation of HIV-1 integrase oligomerization – biochemical, TR-FRET, counter-screen for LEDGF/p75 integration inhibitor project (AID 1053131; in the data active = activation above about 8.9%). As to conditions: TR-FRET HIV-1 integrase multimerization, at 7.7 µM, hits give high values.
A short description of test [2]: compounds disturbing TR-FRET signal readout – biochemical, HIV-1 IN multimerization, artefact control for LEDGF/p75-dependent integration inhibitor project, confirmation (AID 1053135;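 active = inhibition above the mean over all tested compounds plus 3 SD, which no compound reached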;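 also: 0% = integrase with antibodies and DMSO and 100% = antibodies without integrase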). As to conditions: TR-FRET optical interference counterscreen, at 7.7 µM, hits give high values.
Test [3] concerns HIV-1 integrase / human LEDGF/p75 complex. The test can be described thus: blockers of LEDGF/p75-dependent integrase activity – biochemical, TR-FRET, confirmation (AID 1053136; in the data active = inhibition above about 14%). The conditions noted are these: TR-FRET LEDGF/p75-dependent HIV-1 integration, at 3.7 µM, hits give high values.
Test [4] has as its target Protein phosphatase methylesterase 1 (Homo sapiens) (UniProt Q9Y570). Kind of test: human PME-1 methylesterase inhibition confirmation – biochemical, fluorescence polarization, FP-Rh probe, triplicate (AID 2171).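 Also: 0% = enzyme with DMSO and 100% = wells lacking PME-1.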 The conditions noted are these: recombinant PME-1, FP-Rh probe fluorescence polarization; at 5.9 µM; hits give high values.
The target in test [5] is Bcl-2-like protein 1 (Homo sapiens) (UniProt Q07817). Kind of test: Bcl-xL BH3-peptide displacement, hit confirmation – biochemical, fluorescence polarization, counter-screen for MCL1 inhibitor project (AID 2166;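 active = inhibition above a cutoff equal to the mean inhibition of all tested compounds plus 3 SD, cut at about 30% in these data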). The conditions noted are these: GST-Bcl-xL / FITC-Bim BH3 peptide FP binding; at 10.9 µM; hits give high values.
Chain of Bcl-2-like protein 1 (Homo sapiens) (Q07817 whole entry, looked up): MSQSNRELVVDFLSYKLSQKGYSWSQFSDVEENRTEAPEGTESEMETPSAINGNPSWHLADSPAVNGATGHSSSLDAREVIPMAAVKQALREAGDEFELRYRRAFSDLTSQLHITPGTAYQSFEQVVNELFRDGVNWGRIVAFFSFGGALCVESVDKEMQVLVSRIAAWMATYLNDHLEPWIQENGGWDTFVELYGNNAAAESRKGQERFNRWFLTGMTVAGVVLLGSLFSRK
The target of test [6] is Peroxisome proliferator-activated receptor gamma (Homo sapiens) (UniProt P37231). The test can be described thus: retested PPARg-SRC-2 recruitment enhancers – biochemical, HTS, confirmation (AID 1297; in the data active = activation above about 22%;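 also: 0% = vehicle alone and 100% = reference agonist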). As to conditions: biochemical SRC-2 recruitment by PPARgamma; at 8 µM; hits give high values.
Chain of Peroxisome proliferator-activated receptor gamma (Homo sapiens) (P37231 whole entry, looked up): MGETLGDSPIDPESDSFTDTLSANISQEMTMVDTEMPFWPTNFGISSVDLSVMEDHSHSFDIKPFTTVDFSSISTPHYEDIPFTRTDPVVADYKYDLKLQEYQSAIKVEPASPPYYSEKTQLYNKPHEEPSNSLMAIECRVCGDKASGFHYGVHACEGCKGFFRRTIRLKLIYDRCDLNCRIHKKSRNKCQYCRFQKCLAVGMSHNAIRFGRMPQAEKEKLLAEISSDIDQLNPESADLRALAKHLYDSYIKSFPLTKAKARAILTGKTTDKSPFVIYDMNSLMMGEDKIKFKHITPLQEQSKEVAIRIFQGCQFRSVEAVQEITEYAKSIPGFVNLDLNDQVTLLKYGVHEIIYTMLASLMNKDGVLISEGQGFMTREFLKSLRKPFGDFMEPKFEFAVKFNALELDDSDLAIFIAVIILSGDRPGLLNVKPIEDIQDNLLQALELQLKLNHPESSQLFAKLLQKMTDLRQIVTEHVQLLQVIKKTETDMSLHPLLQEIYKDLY
Test [7] has the same target. The test can be described thus: retest of SRC-1 recruitment enhancers for PPARgamma – biochemical, confirmation (AID 1300; in the data active = activation above about 20%;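 also: 0% = vehicle wells and 100% = reference agonist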). The conditions noted are these: PPARgamma–SRC-1 coactivator recruitment biochemical assay; at 8 µM; hits give high values.
The target in test [8] is Peroxisome proliferator-activated receptor gamma (Homo sapiens) + Nuclear receptor coactivator 3 (Homo sapiens) (UniProt P37231+Q9Y6Q9). Kind of test: agonists promoting SRC-3 binding to PPARgamma – biochemical, confirmation (AID 1301; in the data active = activation above about 24%;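 also: 0% = vehicle wells and 100% = reference agonist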). As to conditions: biochemical PPARgamma-SRC-3 coactivator recruitment, agonist mode; at 8 µM; hits give high values.
Chain of Peroxisome proliferator-activated receptor gamma (Homo sapiens) + Nuclear receptor coactivator 3 (Homo sapiens) (P37231 whole entry, looked up): as above
Chain of Peroxisome proliferator-activated receptor gamma (Homo sapiens) + Nuclear receptor coactivator 3 (Homo sapiens) (Q9Y6Q9 whole entry, looked up): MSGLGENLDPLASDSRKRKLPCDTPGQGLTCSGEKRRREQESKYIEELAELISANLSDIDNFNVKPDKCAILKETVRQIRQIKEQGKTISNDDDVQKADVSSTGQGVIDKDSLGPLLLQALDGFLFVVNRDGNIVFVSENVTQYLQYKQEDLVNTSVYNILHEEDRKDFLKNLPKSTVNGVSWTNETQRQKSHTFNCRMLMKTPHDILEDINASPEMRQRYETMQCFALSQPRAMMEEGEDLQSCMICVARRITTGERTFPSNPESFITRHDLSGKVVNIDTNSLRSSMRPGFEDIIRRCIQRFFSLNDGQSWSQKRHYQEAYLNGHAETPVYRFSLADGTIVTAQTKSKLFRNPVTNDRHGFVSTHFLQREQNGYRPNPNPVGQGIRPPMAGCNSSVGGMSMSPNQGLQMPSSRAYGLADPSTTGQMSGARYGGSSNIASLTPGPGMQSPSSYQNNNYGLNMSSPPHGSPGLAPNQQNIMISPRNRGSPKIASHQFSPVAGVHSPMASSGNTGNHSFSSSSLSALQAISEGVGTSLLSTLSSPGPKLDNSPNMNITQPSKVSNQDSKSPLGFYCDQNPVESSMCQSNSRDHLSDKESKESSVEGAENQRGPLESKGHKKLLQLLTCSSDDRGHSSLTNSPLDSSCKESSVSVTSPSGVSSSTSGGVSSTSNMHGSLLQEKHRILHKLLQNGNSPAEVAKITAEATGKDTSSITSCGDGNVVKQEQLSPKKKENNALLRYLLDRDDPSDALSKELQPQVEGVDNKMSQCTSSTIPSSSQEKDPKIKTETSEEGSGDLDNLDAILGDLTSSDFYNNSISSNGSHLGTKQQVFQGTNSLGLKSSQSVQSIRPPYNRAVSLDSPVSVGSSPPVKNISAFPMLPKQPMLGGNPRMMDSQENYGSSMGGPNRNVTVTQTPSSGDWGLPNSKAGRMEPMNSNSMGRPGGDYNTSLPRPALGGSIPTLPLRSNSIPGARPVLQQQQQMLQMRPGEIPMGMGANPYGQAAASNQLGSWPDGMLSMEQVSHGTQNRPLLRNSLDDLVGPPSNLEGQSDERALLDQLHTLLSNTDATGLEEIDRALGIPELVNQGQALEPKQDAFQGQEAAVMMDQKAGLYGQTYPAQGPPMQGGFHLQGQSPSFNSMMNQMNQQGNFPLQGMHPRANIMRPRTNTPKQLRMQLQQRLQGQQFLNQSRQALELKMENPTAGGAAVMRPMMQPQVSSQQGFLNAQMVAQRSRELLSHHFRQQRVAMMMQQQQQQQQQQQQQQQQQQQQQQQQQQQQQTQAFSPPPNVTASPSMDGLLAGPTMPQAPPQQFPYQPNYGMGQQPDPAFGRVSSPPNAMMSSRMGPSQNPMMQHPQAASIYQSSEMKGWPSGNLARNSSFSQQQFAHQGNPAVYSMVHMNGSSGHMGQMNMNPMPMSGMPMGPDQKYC
For test [9], the target named is (Lyso)-N-acylphosphatidylethanolamine lipase (Mus musculus) (UniProt Q8VD66). Kind of test: mouse ABHD4 hydrolase blockers, triplicate – biochemical, fluorescence polarization, confirmation (AID 720658;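 active = mean inhibition across replicates above the hit cutoff set in the primary screen, cut at about 30% in these data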;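 also: 0% = wild-type ABHD4 with DMSO and 100% = catalytically dead S159A mutant with DMSO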). The conditions noted are these: purified mABHD4, FP-Rh probe fluorescence polarization; at 8.92 µM; hits give high values.
Chain of (Lyso)-N-acylphosphatidylethanolamine lipase (Mus musculus) (Q8VD66 whole entry, looked up): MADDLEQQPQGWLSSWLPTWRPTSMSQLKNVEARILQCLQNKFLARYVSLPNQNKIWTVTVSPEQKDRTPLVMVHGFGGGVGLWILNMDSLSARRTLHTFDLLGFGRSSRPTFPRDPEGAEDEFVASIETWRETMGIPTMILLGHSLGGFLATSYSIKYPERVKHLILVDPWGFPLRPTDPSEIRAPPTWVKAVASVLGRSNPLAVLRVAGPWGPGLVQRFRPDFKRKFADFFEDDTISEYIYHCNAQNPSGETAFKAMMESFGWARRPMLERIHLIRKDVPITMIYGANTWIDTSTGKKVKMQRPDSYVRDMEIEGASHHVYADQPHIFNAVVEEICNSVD
The target in test [10] is Induced myeloid leukemia cell differentiation protein Mcl-1 (Homo sapiens) (UniProt Q07820). The test can be described thus: MCL1-BIM peptide interaction disruptors – biochemical, fluorescence polarization, triplicate, confirmation (AID 2168;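 active = inhibition above the average of all tested compounds plus 3 SD, cut at about 40% in these data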;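 also: 0% = DMSO wells and 100% = unlabeled Bim-BH3 control peptide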). As to conditions: GST-MCL1 / FITC-Bim-BH3 fluorescence polarization; at 10.9 µM; hits give high values.
The target in test [11] is Platelet-activating factor acetylhydrolase (Homo sapiens) (UniProt Q13093). Kind of test: inhibition of plasma PAF acetylhydrolase – biochemical, fluorescence polarization, human, confirmation (AID 463230;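 active = mean inhibition of the triplicate above the hit cutoff set for the earlier primary screen, cut at about 25% in these data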;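 also: 0% = enzyme with DMSO and 100% = wells lacking pPAFAH enzyme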). The conditions noted are these: recombinant pPAFAH, FP-Rh probe fluorescence polarization; at 3.39 µM; hits give high values.
Chain of Platelet-activating factor acetylhydrolase (Homo sapiens) (Q13093 whole entry, looked up): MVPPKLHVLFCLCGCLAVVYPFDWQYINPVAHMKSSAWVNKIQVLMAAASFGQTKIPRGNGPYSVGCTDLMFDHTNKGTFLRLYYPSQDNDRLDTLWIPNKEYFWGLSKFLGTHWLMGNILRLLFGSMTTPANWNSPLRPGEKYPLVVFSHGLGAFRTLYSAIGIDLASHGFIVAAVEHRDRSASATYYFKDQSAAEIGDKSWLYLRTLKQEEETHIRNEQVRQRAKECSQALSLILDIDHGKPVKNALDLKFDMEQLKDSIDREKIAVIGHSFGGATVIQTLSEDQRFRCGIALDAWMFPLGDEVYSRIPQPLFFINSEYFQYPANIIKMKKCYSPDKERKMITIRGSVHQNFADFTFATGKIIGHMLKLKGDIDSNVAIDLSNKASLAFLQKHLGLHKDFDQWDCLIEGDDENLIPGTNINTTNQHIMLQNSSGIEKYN
The target of test [12] is Glutathione S-transferase omega-1 (Homo sapiens) (UniProt P78417). The test can be described thus: recombinant GSTO1 blockers, retest – biochemical, fluorescence polarization, triplicate, counter-screen for RBBP9 inhibitor project, confirmation (AID 2176;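 active = inhibition above the primary screen's cutoff, its mean inhibition plus 3 SD, cut at about 35% in these data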;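 also: loss of polarization as inhibitors block binding of rhodamine sulfonate ester activity probe; 0% = GSTO1 with DMSO and 100% = wells lacking GSTO1 enzyme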). The conditions noted are these: recombinant GSTO1, probe fluorescence polarization; at 5.96 µM; hits give high values.
Chain of Glutathione S-transferase omega-1 (Homo sapiens) (P78417 whole entry, looked up): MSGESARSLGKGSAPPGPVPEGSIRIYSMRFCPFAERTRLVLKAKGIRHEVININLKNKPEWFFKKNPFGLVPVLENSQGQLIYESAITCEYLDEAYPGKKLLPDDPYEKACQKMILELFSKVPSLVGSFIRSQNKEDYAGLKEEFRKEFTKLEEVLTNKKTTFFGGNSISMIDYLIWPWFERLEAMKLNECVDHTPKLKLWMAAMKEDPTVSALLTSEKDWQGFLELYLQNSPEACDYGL

In test [13] the target is Protein-arginine deiminase type-4 (Homo sapiens) (UniProt Q9UM07). Kind of test: protein arginine deiminase 4 blockade, retest – biochemical, fluorescence polarization, confirmation (AID 488796;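 active = mean inhibition across replicates above the hit cutoff set by the earlier primary screen, cut at about 15% in these data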;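 also: inhibitors block active-site labeling by the probe so polarization falls; 0% = PAD4 with probe and DMSO and 100% = probe without PAD4 enzyme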). The conditions noted are these: recombinant PAD4, RCA probe fluorescence polarization; at 6.36 µM; hits give high values.
Chain of Protein-arginine deiminase type-4 (Homo sapiens) (Q9UM07 whole entry, looked up): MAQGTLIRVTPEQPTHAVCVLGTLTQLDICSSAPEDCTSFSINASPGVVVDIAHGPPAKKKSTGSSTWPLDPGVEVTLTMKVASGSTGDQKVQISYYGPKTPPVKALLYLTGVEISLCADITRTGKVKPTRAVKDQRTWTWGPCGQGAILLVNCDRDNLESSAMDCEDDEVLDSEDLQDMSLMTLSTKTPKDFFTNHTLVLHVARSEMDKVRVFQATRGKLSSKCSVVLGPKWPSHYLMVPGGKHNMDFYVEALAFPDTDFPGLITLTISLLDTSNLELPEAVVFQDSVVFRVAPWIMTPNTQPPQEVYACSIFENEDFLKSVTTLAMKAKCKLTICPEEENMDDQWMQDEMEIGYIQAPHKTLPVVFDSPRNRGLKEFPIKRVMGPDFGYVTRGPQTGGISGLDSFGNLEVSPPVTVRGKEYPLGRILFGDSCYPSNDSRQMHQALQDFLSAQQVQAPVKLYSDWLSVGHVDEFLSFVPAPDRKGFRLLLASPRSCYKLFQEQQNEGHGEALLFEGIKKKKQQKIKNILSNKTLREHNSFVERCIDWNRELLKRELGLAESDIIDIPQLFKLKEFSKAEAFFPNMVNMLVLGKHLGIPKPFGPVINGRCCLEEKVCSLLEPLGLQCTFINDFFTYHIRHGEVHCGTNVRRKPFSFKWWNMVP
The target in test [14] is Platelet-activating factor acetylhydrolase IB subunit alpha1 (Homo sapiens) (UniProt Q15102). Kind of test: inhibition of PAF acetylhydrolase 1B subunit 3 – biochemical, fluorescence polarization, human, confirmation (AID 493032;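 active = average inhibition over triplicate runs above the hit cutoff set in the earlier primary screen, cut at about 25% in these data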;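 also: 0% = enzyme with DMSO and 100% = wells lacking PAFAH1B3 protein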). The conditions noted are these: recombinant PAFAH1B3, FP-Rh activity-based probe, at 3.39 µM, hits give high values.
Chain of Platelet-activating factor acetylhydrolase IB subunit alpha1 (Homo sapiens) (Q15102 whole entry, looked up): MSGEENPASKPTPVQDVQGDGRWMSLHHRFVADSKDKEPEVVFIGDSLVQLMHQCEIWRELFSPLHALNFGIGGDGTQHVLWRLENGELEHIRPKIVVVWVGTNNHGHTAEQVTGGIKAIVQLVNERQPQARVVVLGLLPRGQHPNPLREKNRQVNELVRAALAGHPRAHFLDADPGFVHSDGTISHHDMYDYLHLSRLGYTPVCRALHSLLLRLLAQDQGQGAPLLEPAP

Chain of Protein phosphatase methylesterase 1 (Homo sapiens) (Q9Y570 whole entry, looked up): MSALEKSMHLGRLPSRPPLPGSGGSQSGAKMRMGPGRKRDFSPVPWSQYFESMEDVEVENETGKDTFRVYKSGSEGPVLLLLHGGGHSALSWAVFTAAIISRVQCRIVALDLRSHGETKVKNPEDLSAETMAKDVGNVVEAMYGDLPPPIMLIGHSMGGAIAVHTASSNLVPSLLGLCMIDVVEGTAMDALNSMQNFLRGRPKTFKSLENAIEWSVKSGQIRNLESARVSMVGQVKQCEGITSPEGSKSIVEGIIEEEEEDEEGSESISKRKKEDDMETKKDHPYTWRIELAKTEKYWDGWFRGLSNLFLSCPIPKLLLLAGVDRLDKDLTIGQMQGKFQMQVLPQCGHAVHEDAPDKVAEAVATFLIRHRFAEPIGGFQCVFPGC

`O=C1NC(=O)N(Cc2ccco2)C(=O)/C1=C\c1ccc(-c2ccc(F)cc2)o1`: the activation in test [1] was 1.86%. Moreover, the values for the inhibition in test [2] and in [3] were -6.88% and 11.9%, respectively. `Oc1ccc(/C=N/NP(=S)(c2ccccc2)c2ccccc2)c(O)c1O`: the inhibition in [4] is -8.43%. With `NP(=O)(OCCCCc1ccccc1)Oc1ccccc1Cl` (configuration not stated), in [4], the inhibition is 47.4% (active). The same measure, in the same setting: for `NC(Cc1cc(O)c(O)cc1O)C(=O)O` (configuration not stated) the value was 69.4% (active). `COc1cccc(N2C(=O)NC(=O)/C(=C\c3cn(C)c4ccccc34)C2=O)c1`: the inhibition in test [5] was 189% (active).

For the molecule `Cc1oc(-c2ccccc2)nc1CN1C(=O)CN=C(c2ccccc2)c2ccccc21`, the inhibition in test [4] was 66.1% (active).

Take `CC(C)CCOP(N)(=O)Oc1ccccc1Cl` (configuration not stated): the inhibition in test [4] is 42.3% (active). The same measure, in the same setting: with `Nc1c(C(=O)NCc2ccco2)c2nc3ccccc3nc2n1CCN1CCOCC1` the figure was 7.2%; with `CC(=O)c1ccc2c(c1)C1C(Cl)C(Sc3ccccc3[N+](=O)[O-])CC1C(c1ccccc1[N+](=O)[O-])N2` (configuration not stated), 20.4%. On to `CSC1=NP(=S)(SC)N(C)c2nc3n(c21)CCC3` (configuration not stated), for which the activation was 51.6% (active) in test [6], 33.3% (active) in [7] and 35.7% (active) in [8].

As to `Cc1c(C(=O)O)cccc1-n1c(C)cc(/C=C2\C(=O)NC(=O)N(c3ccc4c(c3)OCO4)C2=O)c1C`, the activation in test [1] was 0.15%. In addition, the inhibition in [2] was -0.77%; in test [3], 22.9% (active). Turning to `COc1cc(-n2c(=S)[nH]c3ccc(C)cc3c2=O)c(Cl)cc1Cl`, the results for the activation in test [6], in test [7] and in [8] were 24.6% (active), 12.2% and 12.4%, respectively. For the same molecule, the inhibition in test [9] was 37.6% (active). Consider `O=C1NC(=O)N(c2ccccc2)C(=O)/C1=C/c1ccc([N+](=O)[O-])s1`, for which the figures for the inhibition in test [5], in test [10] and in [11] were 36.9% (active), 66.3% (active) and 44% (active), respectively. Take `Cc1cc(/C=C2/C(=O)NC(=O)N(Cc3ccco3)C2=O)c(C)n1-c1ccc(C(=O)O)cc1`: the activation in [1] was 5.24%. Further, the figures for the inhibition in test [2] and in test [3] were -26.4% and 36.5% (active), respectively. Take `CN1/C(=C\C=C\C2=[N+](C)c3ccc4ccccc4c3C2(C)C)C(C)(C)c2ccccc21`: in [4], the inhibition was 79.1% (active). For the molecule `CCOC(=O)c1c(N)n(Cc2ccccc2)c2nc3ccccc3nc12`, the inhibition is 13.8% in [12]; -4.66% in test [13]; 8.51% in test [14]; 2.59% in test [2]; -1.64% in test [3]. For the same molecule, the activation in [1] was -0.51%. In the case of `CC(C)C(=O)c1cn(Cc2ccccc2C#N)c2ccccc12`, the inhibition in test [4] is 62.8% (active). Consider `O=[N+]([O-])c1ccc(NCc2ccccc2)c2nonc12`, for which the inhibition in [4] is 50.5% (active). Same read-out and setting: with `O=C(CF)NC(Nc1cccc2cccnc12)C(Cl)(Cl)Cl` (configuration not stated) the figure was 53% (active).
